Measurements published in PubChem BioAssay AID1159580 (chemical genetic matrix, 2015).
Values joined by “and” are separate entries in the source; they are usually repeats but may differ in a detail not shown here. Equal values may be shown once. In all, about 5,500 compounds went through this assay and about 2,000 (36%) were called active. Roughly 18% stayed inconclusive and do not appear here. Rule as the data show it: active = normalized growth mostly below about 0.91 (no sharp cut-off); inconclusive = no clear call, values can overlap the other calls; inactive = mostly above about 0.92. This is one part of the list.

Experiment: chemical genetic growth profiling, strain panel (AID 1159580);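 also: tested at 20 µM; growth read once vehicle control cultures reached saturation at 30 °C; 1 = growth at the plate median or of vehicle wells; lower values mean less growth of the strain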
Settings: S. cerevisiae deletion strains, growth OD

Measured: normalized growth

O=c1c(O)cc([C@H]2Oc3cc(O)cc(O)c3C[C@H]2O)cc2c([C@H]3Oc4cc(O)cc(O)c4C[C@H]3O)cc(O)c(O)c12
inactive: locus YAL013W, strain DEP1, stronger effect = lower value 1.01 | locus YAL021C, strain ccr4, stronger effect = lower value 1.01 | locus YAL026C, strain drs2, stronger effect = lower value 1.04 | locus YAL030W, strain snc1, stronger effect = lower value 1.04 | locus YBL061C, strain skt5, stronger effect = lower value 1.03 | locus YBR009C, strain hhf1, stronger effect = lower value 1.04 | locus YBR021W, strain FUR4, stronger effect = lower value 1.01 | locus YBR023C, strain chs3, stronger effect = lower value 1.02 | locus YBR171W, strain sec66, stronger effect = lower value 1.06 | locus YBR229C, strain ROT2, stronger effect = lower value 0.998 | locus YBR231C, strain swc5, stronger effect = lower value 1.02 | locus YBR279W, strain paf1, stronger effect = lower value 1.02 | locus YCL011C, strain gbp2, stronger effect = lower value 1.04 | locus YCL016C, strain dcc1, stronger effect = lower value 1.02 | locus YCL029C, strain bik1, stronger effect = lower value 0.998 | locus YCL069W, strain vba3, stronger effect = lower value 1.03 | locus YCR088W, strain abp1, stronger effect = lower value 1.04 | locus YDL005C, strain med2, stronger effect = lower value 1.05 | locus YDL035C, strain GPR1, stronger effect = lower value 1.03 | locus YDL040C, strain nat1, stronger effect = lower value 1.04 | locus YDL074C, strain BRE1, stronger effect = lower value 1.04 | locus YDL101C, strain DUN1, stronger effect = lower value 1.02 | locus YDL185W, strain tfp1, stronger effect = lower value 1.01 | locus YDL192W, strain arf1, stronger effect = lower value 1 | locus YDR001C, strain nth1, stronger effect = lower value 1.03 | locus YDR069C, strain doa4, stronger effect = lower value 0.995 | locus YDR101C, strain arx1, stronger effect = lower value 1.02 | locus YDR137W, strain rgp1, stronger effect = lower value 1.03 | locus YDR159W, strain sac3, stronger effect = lower value 1.1 | locus YDR162C, strain NBP2, stronger effect = lower value 1.03 | locus YDR195W, strain ref2 1.04 | locus YDR297W, strain sur2, stronger effect = lower value 1.02 | locus YDR318W, strain mcm21, stronger effect = lower value 1.02 | locus YDR334W, strain swr1, stronger effect = lower value 1.03 | locus YDR335W, strain msn5, stronger effect = lower value 1.02 | locus YDR388W, stronger effect = lower value 0.995 | locus YDR392W, strain spt3, stronger effect = lower value 1.03 | locus YDR502C, strain sam2, stronger effect = lower value 1.03 | locus YEL003W, strain gim4, stronger effect = lower value 1.03 | locus YEL037C, strain rad23, stronger effect = lower value 1.02 | locus YEL061C, strain CIN8 (second series), stronger effect = lower value 1.04 | locus YEL061C, strain CIN8, stronger effect = lower value 1.01 | locus YER015W, strain faa2, stronger effect = lower value 1.01 | locus YER016W, strain bim1, stronger effect = lower value 1.04 | locus YER110C, stronger effect = lower value 1.03 | locus YER111C, strain swi4, stronger effect = lower value 1.01 | locus YER155C, strain BEM2 (second series), stronger effect = lower value 1.08 | locus YER155C, strain BEM2, stronger effect = lower value 1.05 | locus YER167W, strain BCK2, stronger effect = lower value 1.02 | locus YFR010W, strain ubp6, stronger effect = lower value 1.03 | locus YGL078C, strain dbp3, stronger effect = lower value 1.01 | locus YGL086W, strain mad1, stronger effect = lower value 1.02 | locus YGL167C, strain pmr1, stronger effect = lower value 1.03 | locus YGL173C, strain kem1, stronger effect = lower value 1.03 | locus YGL227W, strain vid30, stronger effect = lower value 1.05 | locus YGL240W, strain doc1, stronger effect = lower value 1.06 | locus YGL248W, strain PDE1, stronger effect = lower value 0.998 | locus YGL253W, strain hxk2, stronger effect = lower value 1.05 | locus YGR135W, strain pre9, stronger effect = lower value 1.01 | locus YGR252W, strain gcn5, stronger effect = lower value 1.01 | locus YHR013C, strain ard1, stronger effect = lower value 1.05 | locus YHR027C, strain rpn1, stronger effect = lower value 1.02 | locus YHR030C, strain SLT2, stronger effect = lower value 0.985 | locus YHR079C, strain IRE1 (second series), stronger effect = lower value 1.02 | locus YHR079C, strain IRE1, stronger effect = lower value 0.999 | locus YHR094C, strain hxt1, stronger effect = lower value 1.02 | locus YHR129C, strain ARP1, stronger effect = lower value 1.01 | locus YHR142W, strain chs7, stronger effect = lower value 1.05 | locus YHR200W, strain rpn10, stronger effect = lower value 0.994 | locus YIL066C, strain RNR3, stronger effect = lower value 1.02 | locus YIL073C, strain SPO22, stronger effect = lower value 1.1 | locus YIL125W, strain kgd1, stronger effect = lower value 1.02 | locus YIR030C, strain dcg1, stronger effect = lower value 1.01 | locus YJL092W, strain hpr5, stronger effect = lower value 1.03 | locus YJL095W, strain BCK1 (second series), stronger effect = lower value 1.02 | locus YJL095W, strain BCK1, stronger effect = lower value 0.995 and 1.01 | locus YJL115W, strain asf1, stronger effect = lower value 1.05 | locus YJL134W, strain LCB3, stronger effect = lower value 1.02 | locus YJL154C, strain vps35, stronger effect = lower value 1.04 | locus YJL164C, strain tpk1, stronger effect = lower value 1.01 | locus YJL166W, strain qcr8, stronger effect = lower value 1.05 | locus YJL168C, strain set2, stronger effect = lower value 1.02 | locus YJL187C, strain SWE1 (second series), stronger effect = lower value 0.997 | locus YJR043C, strain POL32, stronger effect = lower value 1.03
active: locus YJL129C, strain trk1, stronger effect = lower value 1.14 [resistant]
